# Laboratory results as given in the supplement of paper PMC6953052.
# “And” between values parts separate entries of the source, which are not always exact repeats. Identical values can stand only once. ± gives the standard deviation of the averaged measurements. Whole data set: some 1,700 compounds, median “fraction of GFP-LC3-positive cells (≥5 vesicles/cell)” near 0.43, cut for the highest 2% near 0.81. This excerpt belongs to a sample that is enriched for the highest values.
# Test system: CbCln3 Δex7/8/Δex7/8 GFP-LC3 cerebellar neuronal cells
# Experiment: fraction of GFP-LC3-positive cells (≥5 vesicles/cell); higher = more autophagosome accumulation
# Procedure, shortened: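 Wild-type or mutant CbCln3 cerebellar cells stably expressing GFP-LC3 (2 × 10^3/well, 384-well) received ~50 nL compound in DMSO by pin transfer, in duplicate, for 24 h at 33 °C. Hoechst 33342 and LysoTracker Red were added for the final 30 min before 3.2% PFA fixation and 10× imaging of three fields per well. CellProfiler counted GFP-LC3 vesicles per cell. The value is the fraction of cells with 5 or more vesicles, averaged over duplicates, with out-of-focus images excluded.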
row,SMILES,fraction of GFP-LC3-positive cells
1,CN[C@H]1CC[C@@H](c2ccc(Cl)c(Cl)c2)c2ccccc21 [Sertraline],0.311
2,Oc1ccc(-c2nc(-c3ccc(F)cc3)c(-c3ccncc3)[nH]2)cc1,0.524 and 0.566
3,N=C(N)NCCC[C@H](NC(=O)[C@@H]1CCCN1C(=O)[C@H](N)Cc1ccccc1)C(=O)CCl,0.502
4,CCCC[C@@H](C=O)NC(=O)[C@H](CC(C)C)NC(=O)[C@H](CC(C)C)NC(C)=O,0.93
5,CC(=O)N[C@@H](CC(C)C)C(=O)N[C@@H](CC(C)C)C(=O)N[C@H](C=O)CCCNC(=N)N [Leupeptin],0.392
6,CSCC[C@@H](C=O)NC(=O)[C@H](CC(C)C)NC(=O)[C@H](CC(C)C)NC(C)=O,0.448
7,CCOC(=O)/N=c1/c[n+](N2CCOCC2)[n-]o1 [Molsidomine],0.473
8,CCC[C@@H]1C[C@@H](C(=O)N[C@@H]([C@H]2O[C@H](SC)[C@H](O)[C@@H](O)[C@@H]2O)[C@@H](C)O)N(C)C1.Cl [Lincomycin hydrochloride],0.505
9,CS(=O)(=O)c1ccc([C@@H](O)[C@@H](CF)NC(=O)C(Cl)Cl)cc1 [Florfenicol],0.355
10,CN(C)c1ccc(/C=C2\C(=O)Nc3ccccc32)cc1,0.441 and 0.394
11,COC(=O)Nc1nc2cc(C(=O)c3cccs3)ccc2[nH]1 [Nocodazole],0.916
12,COC(=O)Nc1nc2cc(C(=O)c3cccs3)ccc2[nH]1 [nocodazole],0.612
13,O=C(O)c1ccc2nc(-c3ccccc3)c(-c3ccccc3)nc2c1,0.507
14,COC(=O)Nc1nc2cc(C(=O)c3ccccc3)ccc2[nH]1 [Mebendazole],0.9
15,CC(C(=O)O)c1cccc(C(=O)c2ccccc2)c1 (stereo not given) [Ketoprofen],0.499
16,CC(C(=O)O)c1ccc(C(=O)c2cccs2)cc1 (stereo not given) [Suprofen],0.46
17,Cc1cc(C2CCCCC2)n(O)c(=O)c1.NCCO [Ciclopirox ethanolamine],0.809
18,Cc1cc(=O)n(-c2ccccc2)n1C [Antipyrine],0.36
19,CC(C)COCC(CN(Cc1ccccc1)c1ccccc1)N1CCCC1 (stereo not given),0.621
20,CCCCC[C@H](O)/C=C/C=C\C/C=C\C/C=C\CCCC(=O)O,0.405 ± 0.089
